The record followed here is PubChem BioAssay (EPA / NIEHS).

Broadly, the AC50 is the concentration at which the activity in the assay is half-maximal.

The target in experiment [1] is GAL4 Transcription Factor (Internal Marker), GAL4 (gene 855828) (UniProt P04386). Briefly: ATG_GAL4_XSP1: Attagene TRANS-FACTORIAL Multi-Species (XSP1) HepG2 Assay for GAL4 Transcription Factor (Internal Marker) (AID 2283789). The essentials:
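HepG2 cells transiently transfected with multiplexed GAL4-UAS reporter units were exposed for 24 h with 3 nM 6-alpha-fluorotestosterone present. Reporter mRNA was quantified by RT-PCR, FAM labelling, HpaI digestion and capillary electrophoresis; background-control readout, gain-of-signal versus DMSO.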

Experiment [2] in a line: ATG_M_06_XSP1: Attagene TRANS-FACTORIAL Multi-Species (XSP1) HepG2 Assay for M06 Transcription Factor (Internal Marker) (AID 2283790). An outline of the steps: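 Transfected HepG2 multi-reporter system treated 24 h in the presence of 3 nM 6-alpha-fluorotestosterone. The M06 internal marker transcript was quantified by RT-PCR with capillary electrophoresis as a background control, and gain of signal was scored versus DMSO.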

A short description of experiment [3]: ATG_M_61_XSP1: Attagene TRANS-FACTORIAL Multi-Species (XSP1) HepG2 Assay for M61 Transcription Factor (Internal Marker) (AID 2283797). An outline of the steps: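 HepG2 cells transiently transfected with multiplexed GAL4-driven reporter units, dosed 24 h with 3 nM 6-alpha-fluorotestosterone present. Reporter mRNA quantified by RT-PCR, 6-FAM labelling, HpaI digestion and capillary electrophoresis; internal-marker background control, gain of signal versus DMSO.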

Experiment [4] concerns zebrafish Peroxisome Proliferator-activated Receptor gamma (PPARg), gene 557037. Briefly: ATG_zfPPARg_XSP1: Attagene TRANS-FACTORIAL Multi-Species (XSP1) HepG2 Assay for zebrafish Peroxisome Proliferator-activated Receptor gamma (PPARg) (AID 2283801). An outline of the steps:
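HepG2 cells transiently transfected with GAL4-UAS reporter units including a zebrafish PPARg–GAL4 chimera, dosed 24 h with 3 nM 6-alpha-fluorotestosterone present. Reporter mRNA quantified by RT-PCR, FAM labelling, HpaI digestion and capillary electrophoresis; induction versus DMSO.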

The target in experiment [5] is Nuclear receptor subfamily 1 group I member 2 (Mus musculus) (UniProt O54915). Briefly: ATG_mPXR_XSP1: Attagene TRANS-FACTORIAL Multi-Species (XSP1) HepG2 Assay for mouse Pregnane X Receptor (PXR) (AID 2283803). An outline of the steps:
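Transiently transfected HepG2 cells expressing a receptor-Gal4 chimera drive a GAL4-UAS reporter; 3 nM 6-alpha-fluorotestosterone included. Reporter mRNA read 24 h post-dose by RT-PCR and capillary electrophoresis; gain of signal relative to DMSO.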

Experiment [6] concerns the target frog Thyroid hormone Receptor alpha (TRa), thra-a (gene 397942) (UniProt P15204). Description: ATG_frTRa_XSP1: Attagene TRANS-FACTORIAL Multi-Species (XSP1) HepG2 Assay for frog Thyroid hormone Receptor alpha (TRa) (AID 2283804). How it is done: ATG_XSP1_multi-species_TRANS is a cell-based, multiplexed assay created by modifying the existing Attagene TRANS-FACTORIAL system to include a panel of nuclear receptors from some or all the following species: human (Homo sapiens), mouse (Mus musculus), frog (Xenopus laevis), zebrafish (Danio rerio), chicken (Gallus gallus), and turtle (Chrysemys picta). The ECOTOX-FACTORIAL format uses HepG2, a human liver cell line, with measurements taken at 24 hours after chemical dosing in a 24-well plate. Xsp1 included 3 nM 6-alpha-fluorotestosterone to partially stimulate the androgen receptor.ATG_frTRa_XSP1 is one of 29 assay components measured or calculated from the ATG_XSP1_multi-species_TRANS assay. It is designed to make measurements of mRNA induction, a form of inducible reporter, as detected with fluorescence intensity signals by Reverse transcription polymerase chain reaction (RT-PCR) and Capillary electrophoresis technology.The assay endpoint ATG_frTRa_XSP1 was analyzed in the positive analysis fitting direction relative to DMSO as the negative control and baseline of activity. […] Furthermore, this assay endpoint can be referred to as a primary readout, because this assay has produced multiple assay endpoints where this one serves a reporter gene function. […]

The structures appear in SMILES notation. Inconclusive results are not listed. Activity calls are given as the source filed them. How the source made its calls: active means hit-call score of the fitted dose curve at least 0.9, where 1 is the maximum; inconclusive means response in the unintended direction; inactive means score below 0.9.

Chain of frog Thyroid hormone Receptor alpha (TRa), thra-a (gene 397942) (P15204 whole entry, looked up): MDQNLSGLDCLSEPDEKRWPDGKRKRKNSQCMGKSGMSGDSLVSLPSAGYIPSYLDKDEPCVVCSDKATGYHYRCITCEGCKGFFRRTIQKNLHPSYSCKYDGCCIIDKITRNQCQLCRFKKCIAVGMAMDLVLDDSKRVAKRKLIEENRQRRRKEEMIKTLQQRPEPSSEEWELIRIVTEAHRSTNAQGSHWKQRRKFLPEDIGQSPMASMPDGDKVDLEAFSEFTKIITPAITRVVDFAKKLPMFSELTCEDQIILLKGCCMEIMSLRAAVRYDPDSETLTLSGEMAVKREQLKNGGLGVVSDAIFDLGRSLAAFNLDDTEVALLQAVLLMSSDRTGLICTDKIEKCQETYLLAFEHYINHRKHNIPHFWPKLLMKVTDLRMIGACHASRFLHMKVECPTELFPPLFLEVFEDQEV
Chain of Nuclear receptor subfamily 1 group I member 2 (Mus musculus) (O54915 whole entry, looked up, the tested form may be a part): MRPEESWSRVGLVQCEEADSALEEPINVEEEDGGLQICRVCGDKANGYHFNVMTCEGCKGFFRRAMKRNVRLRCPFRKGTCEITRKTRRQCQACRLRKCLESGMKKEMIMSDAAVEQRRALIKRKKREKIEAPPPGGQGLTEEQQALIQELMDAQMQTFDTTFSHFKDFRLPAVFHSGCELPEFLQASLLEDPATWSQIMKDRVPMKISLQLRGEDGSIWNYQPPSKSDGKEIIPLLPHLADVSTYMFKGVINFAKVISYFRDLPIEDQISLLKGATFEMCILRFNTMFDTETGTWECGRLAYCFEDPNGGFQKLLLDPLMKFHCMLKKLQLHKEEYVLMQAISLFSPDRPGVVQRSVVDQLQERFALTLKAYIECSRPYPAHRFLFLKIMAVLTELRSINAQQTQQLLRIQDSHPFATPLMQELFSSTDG
Chain of GAL4 Transcription Factor (Internal Marker), GAL4 (gene 855828) (P04386 whole entry, looked up, the tested form may be a part): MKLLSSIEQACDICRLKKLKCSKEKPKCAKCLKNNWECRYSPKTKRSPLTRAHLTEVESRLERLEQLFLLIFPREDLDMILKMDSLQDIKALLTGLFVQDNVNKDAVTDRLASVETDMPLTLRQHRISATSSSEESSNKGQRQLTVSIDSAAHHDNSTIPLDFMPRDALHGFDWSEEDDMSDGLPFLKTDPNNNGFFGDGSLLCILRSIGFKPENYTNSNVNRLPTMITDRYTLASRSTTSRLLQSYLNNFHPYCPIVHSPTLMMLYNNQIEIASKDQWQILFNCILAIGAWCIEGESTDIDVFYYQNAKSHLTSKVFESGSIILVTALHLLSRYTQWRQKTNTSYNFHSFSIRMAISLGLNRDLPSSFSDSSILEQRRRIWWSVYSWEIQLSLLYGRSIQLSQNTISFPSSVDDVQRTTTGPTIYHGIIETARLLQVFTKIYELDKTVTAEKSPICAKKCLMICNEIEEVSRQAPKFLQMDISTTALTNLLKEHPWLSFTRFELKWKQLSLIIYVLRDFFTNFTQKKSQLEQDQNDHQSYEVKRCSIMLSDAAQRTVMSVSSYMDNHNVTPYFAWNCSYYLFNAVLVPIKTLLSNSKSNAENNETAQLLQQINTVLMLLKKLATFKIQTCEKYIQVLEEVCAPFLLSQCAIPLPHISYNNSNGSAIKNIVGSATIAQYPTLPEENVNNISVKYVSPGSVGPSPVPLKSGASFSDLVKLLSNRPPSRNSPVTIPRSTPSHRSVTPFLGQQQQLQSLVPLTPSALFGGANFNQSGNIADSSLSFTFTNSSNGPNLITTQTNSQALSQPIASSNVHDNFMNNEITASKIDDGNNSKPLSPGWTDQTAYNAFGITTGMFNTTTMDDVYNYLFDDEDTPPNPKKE

With `CC(C)(C)NC(=O)[C@H]1CC[C@H]2[C@@H]3CC[C@H]4NC(=O)C=C[C@]4(C)[C@H]3CC[C@]12C`, the outcome in experiment [1], in experiment [2], in experiment [3], in experiment [4] and in experiment [6] was inactive. The AC50 in experiment [5] was 3.8 µM (active).
